Assay results from PubChem BioAssay.
A number with no mark means an inactive call. Active and inactive are the calls of the source. Unless noted, no stated cut-off is given here; in the data, active means inhibition above about 30%; inactive means the rest.

Biological target: Nuclear receptor coactivator 3 (Homo sapiens) (UniProt Q9Y6Q9)
Test: NCOA3 GAL4-fusion reporter inhibition – cell-based, luminescence, quadruplicate, confirmation (AID 588792;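 active means mean inhibition over 43.08%, the solvent-only control mean plus 3 SD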;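 further: 0% = DMSO treated cells and 100% = gossypol at 36 µM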)
Details: HEK293 GAL4-SRC3 luciferase reporter, at 3.6 µM, stronger effect = higher value

Chain of Nuclear receptor coactivator 3 (Homo sapiens) (Q9Y6Q9 whole entry, looked up, the tested form may be a part): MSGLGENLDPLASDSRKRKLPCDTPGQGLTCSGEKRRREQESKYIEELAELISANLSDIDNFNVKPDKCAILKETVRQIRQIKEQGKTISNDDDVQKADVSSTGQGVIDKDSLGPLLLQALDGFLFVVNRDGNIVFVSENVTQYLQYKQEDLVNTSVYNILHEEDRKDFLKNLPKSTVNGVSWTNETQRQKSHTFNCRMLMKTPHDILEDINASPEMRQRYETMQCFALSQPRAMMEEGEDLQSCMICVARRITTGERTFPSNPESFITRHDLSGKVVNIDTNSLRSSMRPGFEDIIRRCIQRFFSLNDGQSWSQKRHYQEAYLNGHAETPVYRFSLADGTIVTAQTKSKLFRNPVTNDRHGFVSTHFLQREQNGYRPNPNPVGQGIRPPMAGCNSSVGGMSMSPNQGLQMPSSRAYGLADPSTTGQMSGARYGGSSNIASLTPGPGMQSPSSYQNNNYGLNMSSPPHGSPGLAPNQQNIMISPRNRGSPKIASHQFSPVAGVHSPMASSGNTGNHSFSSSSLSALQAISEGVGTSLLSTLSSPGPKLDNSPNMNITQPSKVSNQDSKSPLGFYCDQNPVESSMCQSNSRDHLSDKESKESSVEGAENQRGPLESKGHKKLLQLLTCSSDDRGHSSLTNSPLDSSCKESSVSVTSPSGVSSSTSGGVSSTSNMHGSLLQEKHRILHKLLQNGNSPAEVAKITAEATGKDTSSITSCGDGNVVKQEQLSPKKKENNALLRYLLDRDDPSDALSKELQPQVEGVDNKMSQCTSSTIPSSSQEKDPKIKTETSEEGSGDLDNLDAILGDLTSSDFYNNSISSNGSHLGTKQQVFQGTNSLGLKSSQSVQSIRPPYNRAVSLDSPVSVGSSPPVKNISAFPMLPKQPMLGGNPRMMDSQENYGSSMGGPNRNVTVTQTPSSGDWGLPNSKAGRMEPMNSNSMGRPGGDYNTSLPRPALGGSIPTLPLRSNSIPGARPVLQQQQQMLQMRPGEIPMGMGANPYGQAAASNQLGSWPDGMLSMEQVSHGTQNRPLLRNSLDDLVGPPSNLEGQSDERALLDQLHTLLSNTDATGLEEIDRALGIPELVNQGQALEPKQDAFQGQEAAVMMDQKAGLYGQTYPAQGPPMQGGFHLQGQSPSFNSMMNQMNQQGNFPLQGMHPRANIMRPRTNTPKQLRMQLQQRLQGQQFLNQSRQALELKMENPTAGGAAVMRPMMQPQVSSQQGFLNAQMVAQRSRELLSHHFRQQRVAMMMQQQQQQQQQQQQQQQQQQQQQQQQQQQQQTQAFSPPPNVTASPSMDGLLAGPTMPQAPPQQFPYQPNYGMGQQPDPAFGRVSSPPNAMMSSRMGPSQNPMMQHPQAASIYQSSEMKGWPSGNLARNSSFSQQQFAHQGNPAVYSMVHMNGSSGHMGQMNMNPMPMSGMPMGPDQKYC

Point of comparison: `O=C(CSc1nnc(COc2ccc(Cl)cc2)o1)N1CCOCC1`, inhibition -3.82%. Against it:
- CCN(CC(=O)Nc1ccc(OC)cc1)C(=O)CSCC(=O)Nc1cc(C)on1 — higher, 5.34%
- O=[N+]([O-])c1ccc(S(=O)(=O)CC2CSc3nc4ccccc4n32)cc1 (stereo unspecified) — higher, 15.6%
- COc1ccc2c(c1)N(C)/C(=C/c1cccc[n+]1C)S2 — lower, -6.44%
- NC(=S)Nc1cc(Cl)cc(Cl)c1 — higher, 23.7%
- Cc1sc(-c2ccccn2)nc1OC(=O)c1ccc(F)cc1F — higher, 13.9%
- COC(=O)N/N=C/c1cn(Cc2ccc(Cl)cc2Cl)c2ccccc12 — higher, 18.6%
- COc1ccc(OC)c(NC(=O)c2cccc(N3C(=O)C4C5C=CC(C6CC56)C4C3=O)c2)c1 (stereo unspecified) — lower, -11.6%
- CC(=O)Nc1ccc(C(=O)N/N=C/c2cc(Br)cc(Br)c2O)cc1 — higher, 6.09%
- CCCC(=O)NC(NC(=S)Nc1ccc(N=Nc2ccccc2)cc1)C(Cl)(Cl)Cl (stereo unspecified) — higher, 3.89%
- COc1cc(NC(=O)C2CCN(S(=O)(=O)c3ccc(N4CCCC4=O)cc3)CC2)cc(OC)c1 — higher, 7.83%
- O=C(NC(=S)NNC(=O)c1ccccc1O)c1ccc(F)cc1 — higher, 19%
- Cc1ccc(C(=O)N(Cc2cccs2)C2CCS(=O)(=O)C2)cc1 (stereo unspecified) — lower, -5.57%
- CCC(=O)N1CCN(c2ccnc3cc(Cl)ccc23)CC1 — higher, 29.1%
- Cc1ccc(S(=O)(=O)NCCC(=O)Nc2ccncc2)cc1C — higher, -1.9%
- CCOC(=O)c1c(C)[nH]c(C)c1C(=O)COC(=O)/C=C/c1cccc(Cl)c1 — higher, -3.47%
- CC1(C)CC(=O)C=C(C#CC2(O)CCCCC2)C1 — higher, 19%
- COc1ccc(C)cc1NC(=O)CN1C(=O)CSc2ccc(S(=O)(=O)N3CCCC3)cc21 — higher, 4.25%
- Fc1ccc(-c2noc(C3CCN(Cc4cccnc4)CC3)n2)cc1 — lower, -4.45%
- Nc1nc(NCc2ccco2)nc(N2CCCCCC2)c1[N+](=O)[O-] — higher, -0.71%
- Cc1cc2[nH]c3c4ccccc4nc(C)c3c2cc1C — higher, 20.5%
- Cc1ccccc1-n1nnnc1Sc1nnnn1-c1ccccc1 — higher, 7%
- CCc1ccc(N2CC(C(=O)N/N=C/c3cc([N+](=O)[O-])ccc3O)CC2=O)cc1 (stereo unspecified) — lower, -9%
- Cc1cccc(C)c1OCC(=O)N(Cc1cccs1)C1CCS(=O)(=O)C1 (stereo unspecified) — higher, 8.07%
- Clc1ccc(-c2noc(CSc3nnc(-c4ccncc4)n3-c3ccccc3)n2)cc1 — higher, 8.46%
- CCOc1ccc(/C=N/OCC(=O)NCc2ccc3c(c2)OCO3)cc1OC — lower, -12.6%

Test system: transactivating tegument protein VP16 (Human herpesvirus 1), Gal4-VP16 luciferase reporter
Test: repression of VP16-driven luciferase reporter – cell-based, luminescence, high throughput, counter-screen for SRC3 inhibitor project (AID 588794)
Details: mammalian cells, at 3.6 µM, stronger effect = higher value

Point of comparison: `CCCC(=O)NC(NC(=S)Nc1ccc(N=Nc2ccccc2)cc1)C(Cl)(Cl)Cl` (stereo unspecified), inhibition 18.1%. Against it:
- CCN(C(=O)c1cnc(OC)cc1C(F)(F)F)c1ccc(Cl)cc1 — lower, 4.62%
- COc1ccc(NC(=O)c2cc(C3CC3)nc3c2cnn3C(C)C)cc1OC — lower, -3.62%
- CCC(=O)NC(c1cccs1)c1ccc2cccnc2c1O (stereo unspecified) — higher, 25.9%
- NCCCn1c(C(=O)c2cc(Cl)c(N)c(Cl)c2)c2ccc([N+](=O)[O-])cc2[n+]1[O-] — lower, 9.54%
- COc1ccc(CNC(=O)[C@H](Cc2ccccc2)NC(=O)C2CCN(C(=O)[C@H](C)N)CC2)cc1 — lower, -2.01%
- CCSc1nsc(NC(=O)Nc2cccc(F)c2)n1 — lower, 15.4%
- COc1cccc(C(=O)/C=C/c2ccc(OCC#N)c(OC)c2)c1 — higher, 23.2%
- Cn1c(N)c(C(=O)COC(=O)C2CC(=O)N(Cc3ccccc3)C2)c(=O)n(C)c1=O (stereo unspecified) — lower, -2.93%
- COc1cccc(/C=N/NC(=O)C(C)n2nc(C)c([N+](=O)[O-])c2C)c1O (stereo unspecified) — higher, 27.4%
- CC(=O)c1cccc(NC(=O)c2cc(S(=O)(=O)N3CCOCC3)cs2)c1 — lower, 1.82%
- COCCN(CCOC)S(=O)(=O)c1ccc(C(=O)Nc2nc3c(s2)CCc2ccccc2-3)cc1 — lower, 0.01%
- Cn1nc(C(F)(F)F)cc1C(=O)Nc1ccc(Cl)cc1 — lower, 8.1%
- CCN(CC(=O)Nc1ccc(OC)cc1)C(=O)CSCC(=O)Nc1cc(C)on1 — lower, 5.42%
- O=[N+]([O-])c1ccc(S(=O)(=O)CC2CSc3nc4ccccc4n32)cc1 (stereo unspecified) — higher, 18.6%
- NC(=S)Nc1cc(Cl)cc(Cl)c1 — higher, 20.4%
- Cc1sc(-c2ccccn2)nc1OC(=O)c1ccc(F)cc1F — lower, 16.1%
- COC(=O)N/N=C/c1cn(Cc2ccc(Cl)cc2Cl)c2ccccc12 — lower, 0.26%
- COc1ccc(OC)c(NC(=O)c2cccc(N3C(=O)C4C5C=CC(C6CC56)C4C3=O)c2)c1 (stereo unspecified) — lower, 7.26%
- CC(=O)Nc1ccc(C(=O)N/N=C/c2cc(Br)cc(Br)c2O)cc1 — lower, 11.2%
- COc1cc(NC(=O)C2CCN(S(=O)(=O)c3ccc(N4CCCC4=O)cc3)CC2)cc(OC)c1 — lower, 5.99%
- O=C(NC(=S)NNC(=O)c1ccccc1O)c1ccc(F)cc1 — lower, 9.84%
- Cc1ccc(C(=O)N(Cc2cccs2)C2CCS(=O)(=O)C2)cc1 (stereo unspecified) — lower, 0.26%
- CCC(=O)N1CCN(c2ccnc3cc(Cl)ccc23)CC1 — lower, 9.02%
- Cc1ccc(S(=O)(=O)NCCC(=O)Nc2ccncc2)cc1C — lower, -0.54%
- O=C(CSc1nnc(COc2ccc(Cl)cc2)o1)N1CCOCC1 — lower, -7.96%
- CCOC(=O)c1c(C)[nH]c(C)c1C(=O)COC(=O)/C=C/c1cccc(Cl)c1 — lower, -1.23%
- CC1(C)CC(=O)C=C(C#CC2(O)CCCCC2)C1 — lower, 1.31%
- COc1ccc(C)cc1NC(=O)CN1C(=O)CSc2ccc(S(=O)(=O)N3CCCC3)cc21 — lower, 3.04%
- Fc1ccc(-c2noc(C3CCN(Cc4cccnc4)CC3)n2)cc1 — lower, 6.14%
- Nc1nc(NCc2ccco2)nc(N2CCCCCC2)c1[N+](=O)[O-] — lower, 18%
- Cc1ccccc1-n1nnnc1Sc1nnnn1-c1ccccc1 — lower, 7.79%
- CCc1ccc(N2CC(C(=O)N/N=C/c3cc([N+](=O)[O-])ccc3O)CC2=O)cc1 (stereo unspecified) — lower, 9.04%
- Cc1cccc(C)c1OCC(=O)N(Cc1cccs1)C1CCS(=O)(=O)C1 (stereo unspecified) — lower, 1.1%
- Clc1ccc(-c2noc(CSc3nnc(-c4ccncc4)n3-c3ccccc3)n2)cc1 — lower, 8.1%
- CCOc1ccc(/C=N/OCC(=O)NCc2ccc3c(c2)OCO3)cc1OC — lower, -5.41%

For `COc1ccccc1NS(=O)(=O)c1cc(NC(=O)c2ccc(Cl)nc2)ccc1Cl`, the inhibition was 30.7% (active).
With `O=C(Nc1nc(-c2ccccn2)cs1)c1ccc(F)c(S(=O)(=O)N2CCOCC2)c1` the inhibition was 33.5% (active).
`COc1ccc2c(c1)N(C)/C(=C/c1cccc[n+]1C)S2` was tested, and the inhibition was 37.5% (active).
In the case of `Cc1cc2[nH]c3c4ccccc4nc(C)c3c2cc1C`, the inhibition is reported as 33.8% (active).
